Measurements reported in PubChem BioAssay.
Values joined by “and” are separate entries in the source; they are usually repeats but may differ in a detail not shown here. Identical values can stand only once. Active and inactive are the calls of the source.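 How the source made its calls, unless noted: active means inhibition at or above 50% relative to wild type and mutant plate controls; inactive means inhibition below 50%.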

What was measured:
[1] = reduction of polyQ htt aggregates in cells – imaging, exon1htt(103Q)mCFP cells, high-content imaging, primary screen (AID 483;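 active means visual image review flags a hit and inhibition of aggregation exceeds 20%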;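 further: compound exposure lasted 3 days before fixation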;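 on nuclei count: percent of the per-plate median nuclei count of sample wells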); settings: exon1htt(103Q)mCFP cell line, aggregate imaging, at 2 µM; inhibition of aggregation: stronger effect = higher value; nuclei count: measured here: cell count, toxicity
[2] = endothelial E-selectin expression blockers – imaging, HUVEC, immunofluorescence, MLSMR starter and 10KST1 sets, primary screen (AID 487;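 active means visually confirmed hit in the image check and inhibition above 20%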;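 on inhibition: signal is fraction of cell area covered by stained E-selectin grains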;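 on nuclei count: 100% = median nuclei count of all wells on the same plate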); settings: HUVEC TNFalpha-induced E-selectin immunofluorescence imaging, at 2 µM; inhibition: stronger effect = higher value; nuclei count: measured here: cell number, toxicity
[3] = Primary imaging screen for DUSP6 inhibitors that restore phospho-Erk in transfected HeLa cells, chemical complementation (AID 609;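 active means compounds giving at least 50% inhibition in the cell-based MKP-3 phosphatase rescue imaging test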;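 on inhibition: phospho-Erk level distribution per well compared with pooled transfected vehicle control wells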); settings: HeLa MKP-3 transfected, phospho-Erk imaging KS statistic, at 10 µM, cells stimulated with TPA for 15 min
[4] = target: Dual specificity protein phosphatase 6 (Homo sapiens) (UniProt Q16828); assay: as above; settings: HeLa MKP-3 transfected, phospho-Erk imaging KS statistic; at 10 µM; stronger effect = higher value; cells stimulated with TPA for 15 min
Chain of Dual specificity protein phosphatase 6 (Homo sapiens) (Q16828 whole entry, looked up): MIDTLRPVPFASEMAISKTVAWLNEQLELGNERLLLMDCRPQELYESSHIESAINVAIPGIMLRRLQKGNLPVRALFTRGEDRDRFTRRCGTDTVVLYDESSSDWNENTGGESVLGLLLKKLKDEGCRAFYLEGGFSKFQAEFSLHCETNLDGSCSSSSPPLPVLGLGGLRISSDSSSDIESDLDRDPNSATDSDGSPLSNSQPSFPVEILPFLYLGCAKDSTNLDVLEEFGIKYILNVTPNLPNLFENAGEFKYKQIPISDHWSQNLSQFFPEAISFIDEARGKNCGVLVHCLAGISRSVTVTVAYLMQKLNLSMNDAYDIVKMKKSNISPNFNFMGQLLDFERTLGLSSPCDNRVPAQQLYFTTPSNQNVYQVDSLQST

[5] = target: Voltage-gated potassium channel subunit beta-2 (Rattus norvegicus) (UniProt P62483); assay: inhibitors of rat Kvbeta2 reductase activity – biochemical, NADPH fluorescence, primary screen (AID 622;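 active means fluorescence slope higher than the sample average by over 3 SD, cut at about -0.22 in these data, passing the limit was not always enough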;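 further: slope of raw intensity against log time taken from 70 to 1610 s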); settings: recombinant KvBeta, 4-cyanobenzaldehyde reduction, at 10 µM, stronger effect = higher value
Chain of Voltage-gated potassium channel subunit beta-2 (Rattus norvegicus) (P62483 whole entry, looked up): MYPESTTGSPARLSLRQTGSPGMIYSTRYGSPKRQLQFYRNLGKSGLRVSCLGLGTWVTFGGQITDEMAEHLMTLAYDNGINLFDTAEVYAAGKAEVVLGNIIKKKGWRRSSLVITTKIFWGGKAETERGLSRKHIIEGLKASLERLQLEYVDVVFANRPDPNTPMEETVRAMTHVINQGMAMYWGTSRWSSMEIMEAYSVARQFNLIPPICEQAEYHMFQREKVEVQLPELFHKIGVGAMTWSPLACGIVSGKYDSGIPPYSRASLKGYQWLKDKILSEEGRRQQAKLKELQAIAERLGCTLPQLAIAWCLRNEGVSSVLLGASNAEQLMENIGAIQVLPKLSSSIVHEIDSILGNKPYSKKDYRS

[6] = target: Voltage-gated potassium channel subunit beta-2 (Rattus norvegicus) (UniProt P62483); assay: enhancers of rat Kvbeta2 NADPH turnover – biochemical, NADPH fluorescence, primary screen (AID 623;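 active means NADPH fluorescence slope more negative than the mean of all samples by about 3 SD, 99.7% confidence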;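 further: fluorescence intensity change per second fitted from 20 to 320 s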); settings: Recombinant KvBeta, NADPH fluorescence decrease slope, 10 min; at 10 µM; stronger effect = lower value
[7] = target: Alpha-2C adrenergic receptor (Homo sapiens) (UniProt P18825); assay: compounds altering alpha2C-coupled GIRK flux – cell-based, HEK293 alpha2C/GIRK1/2, thallium flux, primary screen (AID 624;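 active means fluorescence slope after compound addition differing from the mean of all screened samples at 99.7% confidence, in either direction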;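 further: slope of fluorescence ratio to pre-addition baseline per second over 15 to 24 s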); settings: thallium flux BTC fluorescence, at 10 µM, actives lie on both sides
Chain of Alpha-2C adrenergic receptor (Homo sapiens) (P18825 whole entry, looked up): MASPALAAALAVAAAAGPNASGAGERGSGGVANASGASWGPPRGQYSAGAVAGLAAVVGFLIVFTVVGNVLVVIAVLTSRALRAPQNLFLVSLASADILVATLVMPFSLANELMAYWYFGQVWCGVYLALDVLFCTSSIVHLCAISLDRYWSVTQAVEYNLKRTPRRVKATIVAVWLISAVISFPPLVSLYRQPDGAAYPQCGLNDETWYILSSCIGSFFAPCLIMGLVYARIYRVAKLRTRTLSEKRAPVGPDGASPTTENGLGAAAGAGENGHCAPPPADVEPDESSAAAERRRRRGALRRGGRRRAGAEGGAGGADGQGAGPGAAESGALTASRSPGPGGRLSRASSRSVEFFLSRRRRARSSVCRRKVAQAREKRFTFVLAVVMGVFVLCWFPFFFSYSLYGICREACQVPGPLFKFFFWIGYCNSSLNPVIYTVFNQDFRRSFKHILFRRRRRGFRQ

[8] = inhibitors of larval lipid processing in zebrafish, primary screen, whole organism, PED6 fluorescence, gall bladder and intestine (AID 686;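 active means a full or partial loss of lipid-probe fluorescence in the fish gall bladder, intestine or both, judged by eye; inactive means no fluorescence loss, or compound toxic to the fish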;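 further: larvae 5 to 7 days old with five fish per well; signal comes from phospholipase A2 cleavage of quenched PED6 carried via bile; overnight exposure to compound and PED6 before scoring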); settings: Zebrafish larvae PED6 lipid processing, fluorescence scoring; screened at 20 µM (by protocol)
[9] = loss of swimming-algae plug formation – whole organism, Chlamydomonas reinhardtii, WT vs cilia-less mutant, absorbance, 96-well, primary screen (AID 463189); settings: Chlamydomonas reinhardtii gravitaxis, OD600 absorbance, 2 days; at 10 µM; stronger effect = higher value;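 further: 0% = wild type cc124 cells in DMSO and 100% = ciliumless bld1 mutant cells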
[10] = blockers of RIG-like receptor reporter activation – cell-based, Sendai virus stimulus, luciferase, 10K MLSCN set, TLR/RLR signaling modifier project, primary screen (AID 602276;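 active means inhibition at or above 50% at 10 µM; inactive means inhibition below 50%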;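 further: firefly luciferase from ISG56 promoter only with Renilla not read in this screen; 0% = Sendai virus plus DMSO and 100% = medium plus DMSO without virus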); settings: HEK293 RL24 IRF3 luciferase reporter, at 10 µM, stronger effect = higher value
[11] = TLR3 IRF3 reporter activation blockers – cell-based, poly I:C stimulus, luciferase, 10K MLSCN set, primary screen (AID 602277;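 active means inhibition of the reporter signal at or above 50%; inactive means inhibition below 50%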); settings: HEK293-TLR3 RL24 IRF3 luciferase reporter, at 10 µM, stronger effect = higher value
[12] = target: Muscarinic acetylcholine receptor M4 (Homo sapiens) (UniProt P08173); assay: M4-linked GIRK flux change, two-sided – cell-based, HEK293 M4/GIRK, thallium flux, BTC-AM, M4 allosteric agonist project, primary screen (AID 625;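 active means fluorescence slope after compound addition differing from the mean of all tested samples at 99.7% confidence, mostly higher but some lower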;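 further: thallium influx through GIRK channels coupled to M4 in HEK293 cells with BTC-AM dye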); settings: at 10 µM, actives lie on both sides
Chain of Muscarinic acetylcholine receptor M4 (Homo sapiens) (P08173 whole entry, looked up): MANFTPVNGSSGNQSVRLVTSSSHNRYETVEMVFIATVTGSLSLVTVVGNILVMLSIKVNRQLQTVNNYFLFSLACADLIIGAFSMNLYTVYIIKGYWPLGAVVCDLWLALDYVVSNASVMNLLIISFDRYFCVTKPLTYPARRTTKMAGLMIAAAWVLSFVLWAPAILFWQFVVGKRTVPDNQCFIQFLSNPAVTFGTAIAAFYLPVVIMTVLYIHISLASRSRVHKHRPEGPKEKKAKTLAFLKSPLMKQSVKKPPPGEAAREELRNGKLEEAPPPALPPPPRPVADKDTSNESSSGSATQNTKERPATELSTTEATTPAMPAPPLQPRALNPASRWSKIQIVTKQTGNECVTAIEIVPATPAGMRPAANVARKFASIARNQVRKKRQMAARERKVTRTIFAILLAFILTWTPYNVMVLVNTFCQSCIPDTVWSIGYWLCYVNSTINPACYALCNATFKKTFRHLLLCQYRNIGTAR

[13] = measured here: cell density z-score
[14] = measured here: nuclear c-Myc green intensity z-score
[15] = measured here: nuclear pErk red intensity z-score, stronger effect = higher value

Row | SMILES | inhibition of aggregation [1] | nuclei count [1] | inhibition [2] | nuclei count [2] | z-score [3, 13] | z-score [3, 14] | z-score [3, 15] | inhibition [4] | fluorescence slope [5] | NADPH fluorescence slope [6] | slope [7] | outcome [8] | inhibition [9] | inhibition [10] | inhibition [11] | fluorescence slope [12]
1 | Oc1c(Cl)cc(Cl)cc1Sc1cc(Cl)cc(Cl)c1O | 13.7% (inactive) | 90% | -49.8% (inactive) | 117% | -0.357 | -0.512 | 0.181 | 1.48% (inactive) | -0.478 (inactive) | -6e-05 (inactive) | 0.00369 (inactive) | inactive | 155% (active) | 10.6% (inactive) | -53.7% (inactive) | –
2 | CN(C)C(=O)Oc1ccc[n+](C)c1 | -10% (inactive) | 104% | -27% (inactive) | 132% | -0.869 | 0.159 | 0.378 | 13.3% (inactive) | -0.448 (inactive) | -5.3e-05 (inactive) | 0.005 (inactive) | inactive | -1.87% (inactive) and 14.9% (inactive) | 6.65% (inactive) | 26.9% (inactive) | –
3 | Cc1cccc(Nc2ccccc2C(=O)O)c1C | -13.5% (inactive) | 100% | -91.2% (inactive) | 118% | -1.12 | 0.675 | -0.849 | 19% (inactive) | -0.511 (inactive) | -5.8e-05 (inactive) | 0.00454 (inactive) | inactive | 25.5% (inactive) | 8.41% (inactive) | 14% (inactive) | –
4 | O=c1c(O)c(-c2ccc(O)cc2O)oc2cc(O)cc(O)c12 | 2.1% (inactive) | 102% | 3% (inactive) | 114% | -0.466 | 0.679 | 0.0465 | -0.493% (inactive) | -0.439 (inactive) | -0.000116 (inactive) | 0.00575 (inactive) | inactive | 8.46% (inactive) and 17% (inactive) | 11.8% (inactive) | 29.6% (inactive) | –
5 | COC(=O)Nc1nc2ccc(C(=O)c3ccccc3)cc2[nH]1 | -1.2% (inactive) | 34.6% | -48.7% (inactive) | 112% | 1.8 | -0.197 | -0.901 | 21.2% (inactive) | -0.437 (inactive) | -9.9e-05 (inactive) | 0.0038 (inactive) | inactive | -3.25% (inactive) | 17.6% (inactive) | 46.8% (inactive) | –
6 | C[C@]12C=CC(=O)C=C1CC[C@H]1[C@@H]3C[C@@H](O)[C@](O)(C(=O)CO)[C@@]3(C)C[C@H](O)[C@@]12F | 23.7% (inactive) | 50.2% | -61.6% (inactive) | 117% | -0.539 | 1.04 | -0.0271 | 15.3% (inactive) | -0.508 (inactive) | -6.2e-05 (inactive) | 0.0055 (inactive) | inactive | 6.05% (inactive) and 21.3% (inactive) | 13.3% (inactive) | 37.9% (inactive) | –
7 | CCC(=O)O[C@]1(C(=O)CCl)[C@@H](C)C[C@H]2[C@@H]3CCC4=CC(=O)C=C[C@]4(C)[C@@]3(F)[C@@H](O)C[C@@]21C | -20.8% (inactive) | 56.7% | -5.8% (inactive) | 116% | -0.246 | 0.687 | 0.17 | 3.45% (inactive) | -0.528 (inactive) | -3.3e-05 (inactive) | 0.00421 (inactive) | inactive | 18.1% (inactive) | -10.2% (inactive) | -4.89% (inactive) | –
8 | COC(=O)c1ccc(N2C(=O)CC(N3CCN(C(=O)c4ccco4)CC3)C2=O)cc1 (stereo not given) | 0.2% (inactive) | 103% | -195% (inactive) | 104% | 0.106 | -0.422 | -0.968 | 8.31% (inactive) | -0.527 (inactive) | -5.8e-05 (inactive) | – | inactive | 1.38% (inactive) | 6.43% (inactive) | 18.5% (inactive) | 0.00534 (inactive)
9 | COc1cc(C2C(C#N)=C(N)Oc3cc(N)ccc32)cc(OC)c1OC (stereo not given) | -94.1% (inactive) | 1.6% | -83.7% (inactive) | 80.5% | 0.957 | -0.28 | -0.643 | 2.92% (inactive) | -0.434 (inactive) | 1e-06 (inactive) | 0.00523 (inactive) | inactive | 4.51% (inactive) | 46.4% (inactive) | 88.5% (active) | –
10 | CNCCC(Oc1ccc(C(F)(F)F)cc1)c1ccccc1 (stereo not given) | 10.2% (inactive) | 100% | -36.9% (inactive) | 127% | -0.242 | 0.755 | 0.581 | 12.4% (inactive) | -0.447 (inactive) | -4.5e-05 (inactive) | 0.00359 (inactive) | inactive | 1.27% (inactive) and 34.8% (inactive) | 21% (inactive) | 34.3% (inactive) | –
11 | Cn1c(=O)c2c(ncn2CC(O)CO)n(C)c1=O (stereo not given) | 15% (inactive) | 90% | -81.8% (inactive) | 127% | 0.192 | -0.712 | 0.659 | 3.59% (inactive) | -0.438 (inactive) | 4.1e-05 (inactive) | 0.00483 (inactive) | inactive | 8.88% (inactive) | 12.6% (inactive) | 29.1% (inactive) | –
12 | CCc1cccc2c3c([nH]c12)C(CC)(CC(=O)O)OCC3 (stereo not given) | 3.6% (inactive) | 111% | -122% (inactive) | 126% | -0.0395 | 0.0959 | -0.905 | -0.493% (inactive) | -0.442 (inactive) | -6.2e-05 (inactive) | 0.00464 (inactive) | inactive | -6.89% (inactive) and 27.4% (inactive) | 10.1% (inactive) | 33.6% (inactive) | –
13 | COc1cccc2c1C(=O)c1c(O)c3c(c(O)c1C2=O)C[C@@](O)(C(C)=O)C[C@@H]3O[C@H]1C[C@H](N)[C@H](O)[C@H](C)O1 | 49.1% (inactive) | 0.6% | 92.8% (active) | 84% | 0.473 | 10.2 | 4.38 | 102% (active) | -0.452 (inactive) | -3.6e-05 (inactive) | 0.00285 (inactive) | inactive | 33% (inactive) | -34.8% (inactive) | 102% (active) | –
14 | OC(CCN1CCCCC1)(c1ccccc1)C1CCCCC1 (stereo not given) | 11.9% (inactive) | 107% | -31.1% (inactive) | 119% | 0.0708 | 1.69 | -1.17 | 21.2% (inactive) | -0.528 (inactive) | -8.4e-05 (inactive) | 0.00465 (inactive) | inactive | 1.25% (inactive) and 22.1% (inactive) | 0.614% (inactive) | -5.26% (inactive) | –
15 | C[C@H]1C[C@H]2[C@@H]3CCC4=CC(=O)C=C[C@]4(C)[C@@]3(Cl)[C@@H](O)C[C@]2(C)[C@@]1(O)C(=O)CO | -11.8% (inactive) | 69.5% | -5.2% (inactive) | 113% | 0.584 | -0.957 | -0.321 | -4.44% (inactive) | -0.496 (inactive) | -7.9e-05 (inactive) | 0.00488 (inactive) | inactive | -5.54% (inactive) | 8.02% (inactive) | 22.6% (inactive) | –
16 | O=C1NC(=O)C(c2ccccc2)(c2ccccc2)N1 | -21.7% (inactive) | 101% | 23.3% (inactive) | 102% | 0.136 | -0.248 | -1.03 | 3.59% (inactive) | -0.471 (inactive) | 3.3e-05 (inactive) | 0.00448 (inactive) | inactive | 2.61% (inactive) and -21.3% (inactive) | -7.98% (inactive) | -7.53% (inactive) | –
17 | CN(C)CCCN1c2ccccc2Sc2ccccc21 | 3.5% (inactive) | 100% | 3.6% (inactive) | 110% | 0.654 | 0.845 | -0.156 | 11.3% (inactive) | -0.511 (inactive) | -7e-05 (inactive) | 0.00267 (inactive) | inactive | 8.93% (inactive) and 48% (inactive) | 6.01% (inactive) | 34.6% (inactive) | –
18 | CN(C)CCCN1c2ccccc2Sc2ccc(C(F)(F)F)cc21 | 12.5% (inactive) | 99.9% | -14.6% (inactive) | 95.5% | -0.783 | 0.801 | -0.407 | 13.3% (inactive) | -0.487 (inactive) | -8.7e-05 (inactive) | 0.00341 (inactive) | inactive | 81.9% (active) and 163% (active) | 18% (inactive) | 38.3% (inactive) | –
19 | c1ccc2c(c1)CCCC2C1=NCCN1 (stereo not given) | -2.2% (inactive) | 106% | -52.5% (inactive) | 112% | -1.5 | 0.768 | 0.367 | 5.79% (inactive) | -0.464 (inactive) | -5e-05 (inactive) | 0.00529 (inactive) | inactive | 8.79% (inactive) and 22.7% (inactive) | 12.1% (inactive) | 48.1% (inactive) | –
20 | OCCOCCN1CCN(C(c2ccccc2)c2ccc(Cl)cc2)CC1 (stereo not given) | 2.8% (inactive) | 101% | -65.7% (inactive) | 139% | -1.36 | 1.18 | 1.19 | -0.828% (inactive) | -0.46 (inactive) | 2.2e-05 (inactive) | 0.00446 (inactive) | inactive | -13.4% (inactive) | 14.5% (inactive) | 34.4% (inactive) | –
21 | CC(=O)OCC(=O)[C@@]1(O)CC[C@H]2[C@@H]3CCC4=CC(=O)C=C[C@]4(C)[C@H]3[C@@H](O)C[C@@]21C | -0.6% (inactive) | 67.7% | -93.5% (inactive) | 130% | -0.00243 | 0.765 | -0.773 | 9.37% (inactive) | -0.506 (inactive) | 4.9e-06 (inactive) | 0.00476 (inactive) | inactive | 24.9% (inactive) | -13.7% (inactive) | -1.49% (inactive) | –
22 | Cc1cc(C(C)(C)C)c(O)c(C)c1CC1=NCCN1 | 2.2% (inactive) | 87.4% | -50.7% (inactive) | 134% | 0.182 | 0.896 | -0.366 | -2.29% (inactive) | -0.367 (inactive) | -2.8e-05 (inactive) | 0.00482 (inactive) | inactive | 6.18% (inactive) and -2.62% (inactive) | 16.9% (inactive) | 24.3% (inactive) | –
